Where “and” joins values, the source holds several entries; their conditions need not be identical. Identical values can stand only once. Among all 5,500 compounds or so, about 2,000 (36%) were called active. Inconclusive results (about 18%) are left out. No stated cut-off is given here; in the data, active means normalized growth mostly below about 0.91 (no sharp cut-off); inconclusive means no clear call, values can overlap the other calls; inactive means mostly above about 0.92. The list shows a part of the results.
Test: chemical genetic growth profiling, strain panel (AID 1159580);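 further: tested at 20 µM; growth read once vehicle control cultures reached saturation at 30 °C; 1 = growth at the plate median or of vehicle wells; lower values mean less growth of the strain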
Details: S. cerevisiae deletion strains, growth OD

Measured: normalized growth

NC(N)=NCCCCN=C(N)N
inactive: locus YAL013W, strain DEP1, hits give low values 0.997 | locus YAL021C, strain ccr4, hits give low values 0.993 | locus YAL026C, strain drs2, hits give low values 0.984 | locus YAL030W, strain snc1, hits give low values 1 | locus YAL040C, strain CLN3, hits give low values 1.01 | locus YBL061C, strain skt5, hits give low values 1.01 | locus YBR009C, strain hhf1, hits give low values 1.01 | locus YBR021W, strain FUR4, hits give low values 1.04 | locus YBR023C, strain chs3, hits give low values 1.01 | locus YBR171W, strain sec66, hits give low values 0.986 | locus YBR229C, strain ROT2, hits give low values 0.957 | locus YBR231C, strain swc5, hits give low values 1 | locus YBR279W, strain paf1, hits give low values 0.992 | locus YCL011C, strain gbp2, hits give low values 1.01 | locus YCL016C, strain dcc1, hits give low values 1.01 | locus YCL029C, strain bik1, hits give low values 0.989 | locus YCL061C, strain MRC1, hits give low values 1 | locus YCL069W, strain vba3, hits give low values 0.984 | locus YCR088W, strain abp1, hits give low values 1 | locus YDL005C, strain med2, hits give low values 0.998 | locus YDL035C, strain GPR1, hits give low values 0.985 | locus YDL040C, strain nat1, hits give low values 1 | locus YDL074C, strain BRE1, hits give low values 0.957 | locus YDL101C, strain DUN1, hits give low values 0.953 | locus YDL134C, strain PPH21, hits give low values 0.995 | locus YDL185W, strain tfp1, hits give low values 0.968 | locus YDL192W, strain arf1, hits give low values 0.992 | locus YDR001C, strain nth1, hits give low values 1 | locus YDR069C, strain doa4, hits give low values 0.999 | locus YDR101C, strain arx1, hits give low values 1 | locus YDR137W, strain rgp1, hits give low values 1.01 | locus YDR150W, strain NUM1, hits give low values 0.983 | locus YDR159W, strain sac3, hits give low values 1 | locus YDR162C, strain NBP2, hits give low values 0.948 | locus YDR195W, strain ref2 0.984 | locus YDR297W, strain sur2, hits give low values 0.999 | locus YDR318W, strain mcm21, hits give low values 1.01 | locus YDR334W, strain swr1, hits give low values 0.99 | locus YDR335W, strain msn5, hits give low values 0.997 | locus YDR388W, hits give low values 0.996 | locus YDR392W, strain spt3, hits give low values 0.946 | locus YDR502C, strain sam2, hits give low values 0.991 | locus YEL003W, strain gim4, hits give low values 0.993 | locus YEL037C, strain rad23, hits give low values 0.964 | locus YEL061C, strain CIN8 (second series), hits give low values 0.991 | locus YEL061C, strain CIN8, hits give low values 0.989 | locus YER002W, strain NOP16, hits give low values 1 | locus YER015W, strain faa2, hits give low values 0.997 | locus YER016W, strain bim1, hits give low values 1 | locus YER110C, hits give low values 0.99 | locus YER111C, strain swi4, hits give low values 0.99 | locus YER155C, strain BEM2 (second series), hits give low values 1.01 | locus YER155C, strain BEM2, hits give low values 1 | locus YER167W, strain BCK2, hits give low values 1.01 | locus YFR010W, strain ubp6, hits give low values 0.98 | locus YGL078C, strain dbp3, hits give low values 0.996 | locus YGL086W, strain mad1, hits give low values 1.01 | locus YGL167C, strain pmr1, hits give low values 1.01 | locus YGL173C, strain kem1, hits give low values 0.995 | locus YGL227W, strain vid30, hits give low values 1 | locus YGL240W, strain doc1, hits give low values 1 | locus YGL248W, strain PDE1, hits give low values 0.994 | locus YGL253W, strain hxk2, hits give low values 1 | locus YGR078C, strain PAC10, hits give low values 0.969 and 0.994 | locus YGR135W, strain pre9, hits give low values 0.982 | locus YGR229C, strain SMI1, hits give low values 0.999 | locus YGR252W, strain gcn5, hits give low values 1.03 | locus YHR013C, strain ard1, hits give low values 1 | locus YHR027C, strain rpn1, hits give low values 1 | locus YHR030C, strain SLT2, hits give low values 1 and 0.976 | locus YHR079C, strain IRE1 (second series), hits give low values 1.01 | locus YHR079C, strain IRE1, hits give low values 0.986 | locus YHR094C, strain hxt1, hits give low values 1.01 | locus YHR129C, strain ARP1, hits give low values 0.994 | locus YHR142W, strain chs7, hits give low values 1 | locus YHR200W, strain rpn10, hits give low values 1.01 | locus YIL066C, strain RNR3, hits give low values 0.969 | locus YIL073C, strain SPO22, hits give low values 1.03 | locus YIL125W, strain kgd1, hits give low values 0.992 | locus YIR030C, strain dcg1, hits give low values 0.993 | locus YJL092W, strain hpr5, hits give low values 0.999 | locus YJL095W, strain BCK1 (second series), hits give low values 1.01 | locus YJL095W, strain BCK1, hits give low values 0.992 and 0.985 | locus YJL115W, strain asf1, hits give low values 0.993 | locus YJL129C, strain trk1, hits give low values 1.02 | locus YJL134W, strain LCB3, hits give low values 0.989 | locus YJL154C, strain vps35, hits give low values 0.992 | locus YJL164C, strain tpk1, hits give low values 1.01 | locus YJL166W, strain qcr8, hits give low values 1.01 | locus YJL168C, strain set2, hits give low values 0.992 | locus YJL187C, strain SWE1 (second series), hits give low values 0.969 | locus YJL187C, strain SWE1, hits give low values 1.01 | locus YJR043C, strain POL32, hits give low values 1.02 | locus YJR066W, strain TOR1, hits give low values 0.99 | locus YJR075W, strain HOC1, hits give low values 0.94

Reference: PubChem BioAssay AID1159580 (chemical genetic matrix, 2015)
